Bioassay records (PubChem)
Most compounds without a hit are left out; they make up all but 1.4% or so of the library.
AmpC inh no detg – blocks E. coli AmpC beta-lactamase in detergent-free assay. P00811. AmpC nitrocefin hydrolysis, absorbance 480 nm, 0.0001% Triton. Potency, µM (highest dose often 57.1 µM), for the others: at the top dose activity change, negative = inhibition, most hits filed as inhibitors. 0.52% of 330,000 active. AID 485341;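 further: potency means the concentration at half of the fitted maximal effect; plate controls were no compound for no effect and no enzyme for full effect; nearly all actives have a fitted effect of over 20% in size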
Target sequence (P00811 whole entry, looked up): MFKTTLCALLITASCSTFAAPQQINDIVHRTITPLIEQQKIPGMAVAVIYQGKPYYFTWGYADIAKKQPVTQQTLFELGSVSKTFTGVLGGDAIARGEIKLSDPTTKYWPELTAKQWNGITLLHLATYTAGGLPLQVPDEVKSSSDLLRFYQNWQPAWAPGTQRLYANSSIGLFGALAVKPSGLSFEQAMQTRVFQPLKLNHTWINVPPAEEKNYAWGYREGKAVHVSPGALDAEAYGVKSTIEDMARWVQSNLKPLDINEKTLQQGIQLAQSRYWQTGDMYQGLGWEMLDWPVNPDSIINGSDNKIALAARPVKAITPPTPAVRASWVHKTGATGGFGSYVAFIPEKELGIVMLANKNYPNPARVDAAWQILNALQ
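20 mM phosphate pH 7.0 + 0.01% (detergent screen) or 0.0001% Triton X-100; 5.3 nM AmpC reagent; cpd preinc 15 min RT; nitrocefin (800 uM stock) to start; A480 q20 s × 4 min; Activity was normalised to no-enzyme and no-compound control wells.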
AmpC detergent – inhibitors of E. coli AmpC beta-lactamase with detergent | Potency, µM (titrated, usually from 114 µM), without a hit: top-dose activity change, negative = inhibition, hits mostly inhibitors | 0.041% of 370,000 active | AmpC hydrolysis of nitrocefin, absorbance 480 nm, 0.01% Triton;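 further: potency means the concentration at half of the fitted maximal effect; 0% = no-compound wells and -100% = no-enzyme wells; nearly all actives have a fitted effect of over 25% in size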
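AmpC (5.3 nM in the dispensed reagent) in 20 mM phosphate pH 7.0 with 0.01% (detergent screen) or 0.0001% Triton X-100 was preincubated with compounds for 15 min at room temperature. Nitrocefin was then added from an 800 uM solution, and hydrolysis was followed at 480 nm.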
NS1 inh – influenza NS1 inhibition. Potency, µM (highest dose often 46.1 µM), without a hit: at the highest dose activity, positive = more growth. 0.4% of 270,000 active; calls by dose curve; further: potency means the concentration at half of the fitted maximal effect; actives are rising curves; nearly all actives have a fitted effect of over 50% in size
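Compounds were scored for reversing the slow growth caused by influenza A NS1 in S. cerevisiae, measured by optical density at 600 nm. Assay medium contained 2% galactose at pH 6.0; NS1-free yeast of the same strain were the positive control.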
SARS PLP yeast – blocks SARS-CoV papain-like protease in a yeast assay. S. cerevisiae expressing SARS-CoV PLpro, growth rescue. Potency, µM (series often up to 32.9 µM), for inactives: at the highest dose activity, positive = growth rescue, hits mostly activators. 0.19% of 330,000 active. AID 485353; calls by dose curve; further: potency means the concentration at half of the fitted maximal effect; 0% is about no effect; nearly all actives have a fitted effect of over 55% in size
Giardia FBPA inh – blocks Giardia fructose-bisphosphate aldolase activity; Potency, µM (top dose mostly 59.6 µM), without a hit: at the highest dose activity, negative = inhibition, hits mostly inhibitors; 0.71% of 290,000 active; purified Giardia FBPA; A8B2U2; further: potency means the concentration at half of the fitted maximal effect; on the % scale 0 is the no-effect control and ±100 the full control effect; nearly all actives have a fitted effect of over 55% in size
Target sequence (A8B2U2 whole entry, looked up): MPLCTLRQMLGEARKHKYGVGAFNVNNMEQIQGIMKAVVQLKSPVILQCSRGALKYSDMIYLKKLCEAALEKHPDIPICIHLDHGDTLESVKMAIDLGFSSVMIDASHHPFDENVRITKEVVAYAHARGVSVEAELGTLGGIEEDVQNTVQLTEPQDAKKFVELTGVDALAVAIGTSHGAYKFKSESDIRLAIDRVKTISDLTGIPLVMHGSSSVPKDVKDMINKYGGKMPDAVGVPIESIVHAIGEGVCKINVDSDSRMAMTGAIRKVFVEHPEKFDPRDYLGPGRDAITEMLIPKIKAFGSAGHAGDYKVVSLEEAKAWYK
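40 nM FBPA preincubated 10 min at RT with compound (up to 57.5 uM final), then substrate plus GAPDH/TPI/NAD/arsenate coupling and diaphorase/resazurin added. Fluorescence read after 20 min at RT, 525/598 nm.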
NS1 inh valid – validation of influenza NS1 protein function inhibitors; shares compounds with NS1 inh; influenza NS1 function cell assay, 15-point titration; activity change, negative = inhibition, % at 32.9 µM; 1,400 tested, under 10 active; AID 492980; calls by dose curve; further: 0% is about no effect
Flu PR8 replic – influenza virus titer reduction, NS1 project; shares compounds with NS1 inh; virus titer (log TCID50), log10 TCID50 at 5 µM; AID 504647; MDCK infected influenza A/PR/8/34, virus titer TCID50; active compounds read low; 30% of 95 active; call rule not given here
Active calls of the source: *; ? = inconclusive; · = no result given; ! = a repeat was not active. Unless noted, the call rests on the fitted dose curve; in most records, active means well fitted curve in the direction sought with a large enough effect; inconclusive means small, poorly fitted or top-dose-only effect, or another doubt; inactive means no such curve, though single readings can be large; an effect the other way counts as inactive or inconclusive.

SMILES | AmpC inh no detg | AmpC detergent | NS1 inh | SARS PLP yeast | Giardia FBPA inh | NS1 inh valid | others
Cc1cc(S(=O)(=O)Nc2ccc(O)c(Sc3nc4ccccc4s3)c2)ccc1Cl | · | 1% | · | · | · | ·
O=C(Nc1ccc(F)cc1)c1ccc2[nH]c(=O)c(=O)[nH]c2c1 | -15% | ? | 10% | 0% | -20% | ·
CSc1cccc(NC(=S)N(CCCN2CCCC2)Cc2cccn2Cc2ccc(Cl)cc2)c1 | 68% | 7% | · | 0% | 5% | ·
O=C(/C=C\c1ccc2c(c1)OCO2)NC1CC(=O)N(c2ccccc2)C1 (stereo not given) | · | 0% | · | · | · | ·
COc1ccccc1C(=O)NCC(=O)OCCCOC(=O)CNC(=O)c1ccccc1OC | 15% | -1% | 1% | -2% | · | ·
O=C1CCC(C(=O)N2CCCCCC2)CN1CCc1ccc(Cl)cc1 (stereo not given) | 84% | -13% | 2µM* | 6% | 0% | -14
Cc1ccc(CSCCC(=O)N2CCN(c3cc(C)ccc3C)CC2)cc1 | · | 9% | · | · | · | ·
Fc1ccccc1N1CCN(C2CCN(Cc3c[nH]c4ccccc34)CC2)CC1 | 8% | -20% | 25µM* | 9% | 0% | -16
COC(=O)c1ccccc1NC(=S)N(Cc1ccc2c(c1)OCO2)Cc1cc2cc(C)ccc2[nH]c1=O | -29% | -11% | 11µM* | 6% | -1% | ?
c1ccc(Cn2nnnc2C(c2ccccc2)N2CCN(c3nc4ccccc4s3)CC2)cc1 (stereo not given) | -5% | ? | 10µM* | -2% | 2% | -14
CC1(C)CC2CC(C)(CN2C(=O)c2cc(-c3ccc(O)cc3)on2)C1 (stereo not given) | 21% | 6% | -23% | -10% | -5% | ·
CC(=O)NS(=O)(=O)c1ccc(NC(=O)c2cc(-c3ccc(C)cc3)nc3ccccc23)cc1 | -3% | -3% | 8.9µM* | 23% | 4% | 5
Clc1ccccc1Cn1c(/C=C/c2ccco2)nc2ccccc21 | -14% | ? | -14% | -76% | -9% | ·
CN1CCc2cc(NC(=O)Nc3cccnc3)ccc21 | · | · | 25µM* | · | -3% | 0
CC(=O)N1CCOc2ccc(S(=O)(=O)NCc3ccccc3Cl)cc21 | -12% | -12% | 11% | 5% | -2% | ·
COc1ccc(CC(=O)N/N=C(\C)CC(=O)Nc2ccc(N(C)C)cc2)cc1 | 53% | 4% | 3% | -4% | 12% | ·
Oc1c(C(c2ccccc2)N2CCN(Cc3ccccc3)CC2)sc2ncnn12 (stereo not given) | 54% | ? | ? | 0% | -4% | ·
O=C1N[C@H](Cc2ccccc2)CO1 | -12% | ? | · | -1% | · | ·
CCn1nc([N+](=O)[O-])c(C(C#N)c2nc3ccccc3n2C)c(Cl)c1=O (stereo not given) | -36% | -12% | 6% | -12% | 5% | ·
C/C(=N\NC(=O)c1[nH]c2c([N+](=O)[O-])cc(C)cc2c1-c1ccccc1)c1cccnc1 | -1% | -1% | 8.9µM* | -8% | · | -14
CC1(OC(=O)c2cccs2)C(=O)C=C2C=C3CCCN3C=C2C1=O (stereo not given) | 33% | 2% | ? | -2% | ? | 34
Cc1nnc(SCC2=C(C(=O)O)N3C(=O)C(NC(=O)Cc4ccccc4)C3SC2)s1 (stereo not given) | -32% | -5% | · | -3% | · | ·
CCOc1cc(N2CCOCC2)c(OCC)cc1NC(=O)Cc1cccc2ccccc12 | 38% | -2% | 13µM* | 17% | -25% | -3
COCCn1c(NC(=S)NC(=O)C23CC4CC(CC(C4)C2)C3)cc(=O)[nH]c1=O | -20% | -8% | 2% | 0% | -12% | ·
Oc1c(C(c2ccccc2)N2CCCCC2)sc2ncnn12 (stereo not given) | -11% | -3% | ? | 1% | -15% | 1
SMILES | AmpC inh no detg | AmpC detergent | NS1 inh | SARS PLP yeast | Giardia FBPA inh | NS1 inh valid | others
CCn1cnc2c1c(=O)n(Cc1ccc(C(=O)OC)cc1)c(=O)n2Cc1ccccc1 | 11% | -2% | -6% | -1% | 3% | ·
c1nc(N2CCCC2)c2[nH]cnc2n1 | -19% | ? | -2% | 6% | -21% | ·
CN(C)N1C(N)=C(C#N)C(c2cccc3ccccc23)C2=C1CC(c1ccccc1)CC2=O (stereo not given) | -12% | -11% | 22µM* | 0% | -19% | -1
Cc1nc2ccc(NC(=O)c3ccco3)cc2nc1C | -20% | 6% | -5% | 12% | -8% | ·
Cc1ccc(/C=N/Nc2nncc(-c3ccccc3)n2)o1 | -27% | 1% | · | -3% | -6% | ·
CCOc1ccc2[nH]c(=O)c(CN(Cc3ccc(F)cc3)C(=O)c3ccco3)cc2c1 | -12% | -15% | 11µM* | -2% | -1% | -11
COc1ccc(CCNC(=O)c2ccccc2Cl)cc1OC | -11% | -2% | 0% | 1% | 5% | ·
COc1ccc2[nH]c3c(c2c1)CCN(C(=O)c1cccc(Cl)c1)C3c1ccc(F)cc1 (stereo not given) | · | -3% | · | · | · | ·
CCN1CCN(CC(=O)Nc2ccc(C)c(Br)c2)CC1 | -7% | -12% | 2% | 1% | ? | ·
CC(=O)N1CCN=C1SCc1ccccc1F | 3.5µM* | -7% | 1.3µM* | 2% | -2% | 5
CCC1CO/C(=C(\C(Cl)=C(Cl)Cl)[N+](=O)[O-])N1 (stereo not given) | -13% | 5% | · | 0% | -1% | ·
O=S(=O)(c1ccc2ccccc2c1)N1CCN(C(=S)Nc2ccc(F)cc2)CC1 | -26% | -9% | 11µM* | 11% | 0% | -15
O=C(NNC(=S)NC1CCCCC1)c1cccs1 | -1% | 4% | 2.5µM* | ? | -2% | 11
COc1cc(NS(=O)(=O)c2ccc(NC(=O)COc3ccccc3Cl)cc2)nc(OC)n1 | -39% | -6% | 14µM* | 8% | 14% | -2
C=CCc1cccc(/C=N/NC(=O)C(C)Nc2cccc(C)c2)c1O (stereo not given) | -7% | -1% | -21% | ? | 4% | ·
CCN(CC)C(=O)CSc1nc(O)cc(=O)n1-c1ccccc1OC | -5% | -10% | 8.9µM* | 3% | -2% | 37
COc1cc(C(=O)NC(=S)Nc2ccc(N3CCCC3)cc2)cc(OC)c1OC | 5% | ? | 13µM* | 5% | -12% | 3
